# Laboratory results reported in publication PMC7862700, “An all-to-all approach to the identification of sequence-specific readers for epigenetic DNA modifications on cytosine”.
# Assays:
# Assay in all cases: DAPPL (digital affinity profiling via proximity ligation, sequencing); 10 mM Tris-HCl pH 7.5, 50 mM NaCl, 1 mM DTT, 4% glycerol, room temperature, 30 min; GST-TFs on glutathione beads, 16-mer random dsDNA library, 0.1% formaldehyde crosslink after washing; high values mean tight binding
# Conditions in all cases: protein: recombinant; tags: N-terminal GST; dsDNA, one strand shown
# [1] = target: T1, EHF (Homo sapiens, UniProt Q9NZC4 1-300)
# T1 sequence: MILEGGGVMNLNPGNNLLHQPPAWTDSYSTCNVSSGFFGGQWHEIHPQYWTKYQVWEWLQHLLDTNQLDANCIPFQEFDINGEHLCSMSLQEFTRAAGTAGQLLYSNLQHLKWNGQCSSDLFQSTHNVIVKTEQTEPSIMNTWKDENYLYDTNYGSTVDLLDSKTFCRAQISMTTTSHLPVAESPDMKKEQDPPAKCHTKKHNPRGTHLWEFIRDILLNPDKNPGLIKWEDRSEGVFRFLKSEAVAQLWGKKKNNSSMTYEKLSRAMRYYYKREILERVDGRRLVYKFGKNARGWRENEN
# Procedure, shortened: (§1)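 Pools were built from human transcription factors expressed in yeast as GST fusions, captured on glutathione beads and DNA-barcoded, along with a tag-only sample. Incubation with 200 nmole of a 16-mer random double-stranded DNA library lasted 30 min at room temperature in Tris/NaCl/DTT/glycerol buffer, and was followed by washing, 0.1% formaldehyde crosslinking, proximity ligation, PCR amplification and Illumina NextSeq500 sequencing. Binding signal is the quotient of each hexamer's read frequency for a factor and its frequency for the tag-only sample.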
# [2] = target: ETV5 (Homo sapiens, UniProt P41161 1-510)
# Procedure, shortened: as §1
# [3] = target: T2, ELF3 (Homo sapiens, UniProt P78545 1-371)
# T2 sequence: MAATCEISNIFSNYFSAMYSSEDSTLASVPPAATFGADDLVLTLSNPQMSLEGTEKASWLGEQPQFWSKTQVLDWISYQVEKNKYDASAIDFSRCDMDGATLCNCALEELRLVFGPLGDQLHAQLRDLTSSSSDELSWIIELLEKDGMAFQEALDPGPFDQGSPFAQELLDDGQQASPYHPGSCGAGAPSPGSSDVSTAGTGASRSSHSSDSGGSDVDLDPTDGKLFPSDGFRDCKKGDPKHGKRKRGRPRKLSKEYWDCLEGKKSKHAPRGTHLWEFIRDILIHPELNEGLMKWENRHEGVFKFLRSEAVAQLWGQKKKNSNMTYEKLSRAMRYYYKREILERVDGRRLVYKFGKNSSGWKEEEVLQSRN
# Procedure, shortened: as §1
# [4] = target: T3, ERF (Homo sapiens, UniProt P50548 1-548)
# T3 sequence: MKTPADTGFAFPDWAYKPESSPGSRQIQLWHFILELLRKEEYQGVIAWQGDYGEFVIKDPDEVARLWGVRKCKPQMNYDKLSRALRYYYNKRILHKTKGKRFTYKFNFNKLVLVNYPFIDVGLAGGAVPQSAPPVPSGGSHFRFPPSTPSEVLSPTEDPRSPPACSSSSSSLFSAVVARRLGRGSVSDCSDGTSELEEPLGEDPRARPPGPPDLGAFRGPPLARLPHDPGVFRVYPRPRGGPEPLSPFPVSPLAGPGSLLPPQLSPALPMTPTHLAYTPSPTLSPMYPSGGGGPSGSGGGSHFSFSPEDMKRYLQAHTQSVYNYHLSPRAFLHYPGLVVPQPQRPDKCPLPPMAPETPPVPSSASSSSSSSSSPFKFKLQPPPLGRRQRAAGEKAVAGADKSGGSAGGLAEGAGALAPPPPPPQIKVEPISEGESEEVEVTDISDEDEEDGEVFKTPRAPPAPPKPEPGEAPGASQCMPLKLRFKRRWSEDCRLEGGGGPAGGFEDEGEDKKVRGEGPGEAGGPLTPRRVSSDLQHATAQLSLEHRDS
# Procedure, shortened: as §1
# [5] = target: T4, ETS2 (Homo sapiens, UniProt P15036 1-469)
# T4 sequence: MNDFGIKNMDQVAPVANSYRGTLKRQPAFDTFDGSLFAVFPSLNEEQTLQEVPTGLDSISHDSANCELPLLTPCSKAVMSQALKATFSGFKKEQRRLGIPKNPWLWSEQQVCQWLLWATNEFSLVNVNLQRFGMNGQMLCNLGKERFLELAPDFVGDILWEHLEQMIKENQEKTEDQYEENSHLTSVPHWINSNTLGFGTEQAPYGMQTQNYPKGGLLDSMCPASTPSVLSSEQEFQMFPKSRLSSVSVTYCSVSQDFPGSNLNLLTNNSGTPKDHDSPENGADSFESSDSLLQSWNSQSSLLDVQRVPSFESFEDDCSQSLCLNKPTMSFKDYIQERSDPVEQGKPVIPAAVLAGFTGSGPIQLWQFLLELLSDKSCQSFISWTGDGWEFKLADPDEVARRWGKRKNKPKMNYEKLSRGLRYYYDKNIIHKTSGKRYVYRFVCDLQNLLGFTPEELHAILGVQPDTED
# Procedure, shortened: as §1
# [6] = target: T5, ETV7 (Homo sapiens, UniProt Q9Y603 1-341)
# T5 sequence: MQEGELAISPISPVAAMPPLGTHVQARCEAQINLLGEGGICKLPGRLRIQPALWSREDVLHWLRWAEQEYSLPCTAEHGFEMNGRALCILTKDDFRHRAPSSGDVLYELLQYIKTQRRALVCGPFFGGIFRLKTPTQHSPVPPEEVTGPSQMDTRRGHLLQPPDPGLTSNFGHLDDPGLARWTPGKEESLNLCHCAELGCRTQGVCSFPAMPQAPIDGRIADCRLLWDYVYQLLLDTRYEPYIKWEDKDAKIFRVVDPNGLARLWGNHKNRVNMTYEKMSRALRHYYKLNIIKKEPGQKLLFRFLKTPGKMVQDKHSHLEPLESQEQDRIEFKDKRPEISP
# Procedure, shortened: as §1
# Chain of ETV5 (P41161 whole entry): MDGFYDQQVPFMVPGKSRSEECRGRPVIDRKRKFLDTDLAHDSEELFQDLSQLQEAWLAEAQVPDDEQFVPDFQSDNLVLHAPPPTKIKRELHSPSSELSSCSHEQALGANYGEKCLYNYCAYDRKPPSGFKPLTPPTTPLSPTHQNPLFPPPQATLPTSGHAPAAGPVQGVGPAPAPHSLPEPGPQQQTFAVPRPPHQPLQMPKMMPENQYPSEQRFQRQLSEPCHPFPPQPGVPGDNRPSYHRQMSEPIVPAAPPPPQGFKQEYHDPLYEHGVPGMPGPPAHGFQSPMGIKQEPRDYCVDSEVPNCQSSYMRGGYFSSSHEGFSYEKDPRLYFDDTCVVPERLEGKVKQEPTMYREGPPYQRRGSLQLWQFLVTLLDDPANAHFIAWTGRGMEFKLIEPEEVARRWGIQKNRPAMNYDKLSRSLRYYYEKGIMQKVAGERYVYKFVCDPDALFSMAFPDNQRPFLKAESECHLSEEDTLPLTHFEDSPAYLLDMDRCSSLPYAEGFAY
sequence,measurement,setting,value
CGAACG,binding signal,[1],"1 fold enrichment (6-mer frequency, TF over GST control)"
same,binding signal,[2],"1.03 fold enrichment (6-mer frequency, TF over GST control)"
same,binding signal,[3],"1.05 fold enrichment (6-mer frequency, TF over GST control)"
same,binding signal,[4],"1.11 fold enrichment (6-mer frequency, TF over GST control)"
same,binding signal,[5],"1.03 fold enrichment (6-mer frequency, TF over GST control)"
same,binding signal,[6],"1.02 fold enrichment (6-mer frequency, TF over GST control)"
